The source made the active and inactive calls. How the calls were made is not given here.

Results on 39 molecules are retold here after PubChem BioAssay AID720650 (Broad Institute, 2013).

The nature of this assay: C difficile toxins, biochemical counterscreen, UDPG substrate absence, confirmatory dose response (AID 720650). The conditions noted are these: series mostly up to 19.5 µM. For orientation: The purpose of a counterscreen is to sort out artefacts and off-target activity.
One may read the AC50 as the concentration at which the activity in the assay is half-maximal. On to `O=C(C[C@@H]1CC[C@@H]2[C@H](COC[C@H](O)CN2C(=O)c2ccccn2)O1)NC1CCC1`, for which the AC50 result is “inactive”.
Next, `Cc1ccc(C2=NS(=O)(=O)N(C)C(C(=O)NCc3cccs3)=C2)cc1`: “inactive”; `CN(C)/C=C(\C#N)C(=O)Nc1ccc(O)cc1F`: 9.11 µM (active); `CCN1CCN(C(=O)C2=CC(c3ccc(OC)cc3)=NS(=O)(=O)N2C)CC1`: “inactive”.
Next, `CCOc1ccc(S(=O)(=O)NCc2ccccc2Cl)cc1C(N)=O`: > 39 µM (inactive).
Next, `Cc1nc2ccccc2nc1OCC(=O)Nc1ccc(F)cc1`: “inactive”; `COc1ccc(/C=C/c2onc(C)c2S(=O)(=O)N2CCC(C(=O)N3CCCCCC3)CC2)cc1`: “inactive”; `CC1CC(=O)N(c2ccc(NCCc3ccc(O)cc3)c([N+](=O)[O-])c2)C1=O` (centres undefined): “inactive”.
Turning to `CCN1/C(=C2\OC(=S)N(C)C2=O)C=Cc2ccccc21`, the AC50 entry was “inactive”.
Turning to `Cc1ccc(C)c2c1cc(C)c1nnc(SCC(=O)NCc3ccc4c(c3)OCO4)n12`, the AC50 is 13.1 µM (active).
In the case of `Cc1cccc(-n2nnc(C(=O)NCc3ccccc3Cl)c2N)c1` it was “inactive”.
In the case of `COc1cc2[nH]c(=S)nc(NCCC(C)C)c2cc1OC` it was “inactive”; in that of `CCOCC(=O)Nc1cc(Cl)ccc1C`, “inactive”; in that of `CCN(CC)C(=O)C1CCN(S(=O)(=O)c2c(C)noc2/C=C/c2cccc(C)c2)CC1`, “inactive”.
Next, `CCC(=O)N1CC[C@@H]2[C@H]1c1cc(-c3ccccc3)ccc1N(C)[C@H]2CO`: 4.44 µM (active); `COCC#Cc1ccc2c(c1)O[C@@H](CN(C)C(=O)CC1CC1)[C@H](C)CN([C@@H](C)CO)S2(=O)=O`: “inactive”.
On to `Cc1ccc(C(=O)COC(=O)c2cc(=O)[nH]c3ccccc23)cc1`, for which the AC50 entry is “inactive”.
Next, `COc1cccc(C(=O)C2CCCN(Cc3ccc(F)cc3)C2)c1` (centres undefined): “inactive”.
In the case of `Cc1ccc(Oc2c(CO)c(-c3ccccc3)nn2C)cc1` it was “inactive”.
Next, `COc1ccc(C2=NS(=O)(=O)N(C)C(C(=O)N3CCN(C)CC3)=C2)cc1`: “inactive”; `COc1cc(/C=N/NC(=O)CSc2ccccn2)ccc1O`: “inactive”; `O=C1CSC(=Nc2ccc(O)cc2)N1`: 17.6 µM (active).
As for `Cc1ccccc1NS(=O)(=O)c1ccc(OCC(=O)N2CCCCC2)cc1`, the AC50 entry was “inactive”.
Regarding `COc1ccc([N+](=O)[O-])cc1NC(=S)NC(C)=O`, the AC50 result was “inactive”.
In the case of `CC1CCCN(C(=S)Nc2ccc(F)cc2)C1` (centres undefined) it was “inactive”; in that of `COc1cccc(C(CNc2ccc(S(=O)(=O)N3CCN(C)CC3)cc2[N+](=O)[O-])N(C)C)c1` (centres undefined), “inactive”.
Next, `Cn1c(=O)[nH]c(=O)c2c1[nH]c(=S)n2CCCc1ccccc1`: “inactive”.
In the case of `CC(OC(=O)C1=COCCO1)C(=O)c1ccc(Br)cc1` (centres undefined) it was “inactive”; in that of `COc1ccc(/C=N/n2c(-c3cc(C)[nH]n3)n[nH]c2=S)cc1OC`, > 39 µM (inactive); in that of `O=C(NNC(=O)c1cccc2ccccc12)c1cccc(F)c1`, “inactive”.
In the case of `Nc1nc(Cl)cc(NCCc2ccc(O)cc2)n1`, the AC50 is 21.8 µM (active).
Next, `CCOc1cc(/C=N/n2cnnc2)ccc1O`: “inactive”.
Turning to `Cc1ccn2c(Cc3ccccc3)c(-c3ccc(F)cc3)nc2c1`, the AC50 result is “inactive”.
In the case of `O=C(NCc1cc(C(F)(F)F)cc(C(F)(F)F)c1)C1CC(c2c(Cl)cccc2Cl)=NO1` (centres undefined), the AC50 entry was “inactive”.
In the case of `CCNC(=O)C[C@H]1CC[C@@H]2[C@H](COc3ccc(NC(C)=O)cc3C(=O)N2C)O1` it was “inactive”; in that of `Cc1ccccc1COc1ccc2oc(C)c(C(=O)O)c2c1`, “inactive”.
For `ON=C1c2ccccc2-c2ccc(O)cc21`, the half-maximal activity concentration (AC50) is 7.21 µM (active).
In the case of `O=C(COc1ncnc2ccccc12)NCCc1ccc(F)cc1` it was “inactive”; in that of `COc1ccc(-c2nc(N)ncc2-c2ccccc2OC)c(O)c1`, “inactive”.
